# According to PubChem BioAssay (NCATS):
# Inconclusive results are not listed. Activity calls are given as the source filed them. Unless noted, calls come from the whole dose curve; as a rule, active = well fitted curve in the direction sought with a large enough effect; inconclusive = small, poorly fitted or top-dose-only effect, or another doubt; inactive = no such curve, though single readings can be large; an effect the other way counts as inactive or inconclusive.
# Columns and labels:
# [1] = P-glycoprotein substrates identified in KB-3-1 adenocarcinoma cell line, qHTS therapeutic library screen (AID 1346986); note: nearly all actives have a fitted effect of over 60% in size;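 note: potency is the fitted concentration of half-maximal effect; potency is for cytotoxicity meaning loss of cell viability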
# In short: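 In 1536-well format, 500 cells/well received pinned compound titrations and were incubated 72 h, 5% CO2. Viability was read by CellTiter-Glo; cytotoxic if AC50 < 10 uM and efficacy >50%.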
# [2] = P-glycoprotein substrates identified in KB-8-5-11 adenocarcinoma cell line, qHTS therapeutic library screen (AID 1346987); note: nearly all actives have a fitted effect of over 65% in size; note: potency is the fitted concentration of half-maximal effect
# In short: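 Compounds are pinned in dose-response onto KB-8-5-11 cells (500 cells/well, colchicine-free medium) and left 72 h at 37 degree C. CellTiter-Glo luminescence then yields AC50 values.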
# [3] = Primary qHTS for inhibitors of nuclear receptor binding SET domain protein 2 (NSD2) in an isogenic RCH-ACV NSD2 p.E1099K mutant (9B) (AID 1645876); note: nearly all actives have a fitted effect of over 70% in size; note: potency is the fitted concentration of half-maximal effect
# [4] = Primary qHTS for inhibitors of nuclear receptor binding SET domain protein 2 (NSD2) in an RCH-ACV wild type WT cells (2C) (AID 1645877); note: nearly all actives have a fitted effect of over 70% in size; note: potency is the fitted concentration of half-maximal effect
# [5] = target: Catechol O-methyltransferase (Homo sapiens) (UniProt P21964); experiment: Confirmatory Screen for Target Class Profiling of Small Molecule Inhibitors of Methyltransferases (AID 1745852; calls by dose curve; note: potency is the fitted concentration of half-maximal effect; for activity change, negative = inhibition: % is set by controls: 0 for no effect and ±100 for the full control effect); conditions: MTase-Glo luminescence, SAH detection, recombinant enzyme; measured here: COMT max response; stronger effect = lower value
# Sequence of Catechol O-methyltransferase (Homo sapiens) (P21964 whole entry, looked up): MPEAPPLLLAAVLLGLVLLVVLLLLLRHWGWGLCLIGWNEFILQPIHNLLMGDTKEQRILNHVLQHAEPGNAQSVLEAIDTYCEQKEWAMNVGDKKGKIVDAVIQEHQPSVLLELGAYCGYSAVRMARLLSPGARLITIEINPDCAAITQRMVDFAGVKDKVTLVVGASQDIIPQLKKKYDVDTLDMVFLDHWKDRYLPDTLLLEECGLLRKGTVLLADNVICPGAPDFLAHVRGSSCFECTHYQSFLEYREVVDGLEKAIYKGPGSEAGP
# [6] = target: Guanidinoacetate N-methyltransferase (Homo sapiens) (UniProt Q14353); experiment: as above; conditions: activity change, negative = inhibition: at 57.3 µM (top of the series) unless noted
# [7] = target: Nicotinamide N-methyltransferase (Homo sapiens) (UniProt P40261); experiment: as above; conditions: MTase-Glo luminescence, SAH detection, recombinant enzyme; measured here: NNMT max response; stronger effect = lower value
# Sequence of Nicotinamide N-methyltransferase (Homo sapiens) (P40261 whole entry, looked up): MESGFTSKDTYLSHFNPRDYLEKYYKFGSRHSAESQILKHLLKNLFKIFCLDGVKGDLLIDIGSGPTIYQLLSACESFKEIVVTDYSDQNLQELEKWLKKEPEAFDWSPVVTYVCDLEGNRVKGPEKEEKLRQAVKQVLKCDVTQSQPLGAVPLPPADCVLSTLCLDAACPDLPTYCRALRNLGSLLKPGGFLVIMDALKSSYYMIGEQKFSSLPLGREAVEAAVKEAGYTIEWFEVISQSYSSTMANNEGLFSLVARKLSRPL
# [8] = target: Phenylethanolamine N-methyltransferase (Homo sapiens) (UniProt P11086); experiment: as above; conditions: MTase-Glo luminescence, SAH detection, recombinant enzyme; measured here: PNMT max response; stronger effect = lower value
# Sequence of Phenylethanolamine N-methyltransferase (Homo sapiens) (P11086 whole entry, looked up): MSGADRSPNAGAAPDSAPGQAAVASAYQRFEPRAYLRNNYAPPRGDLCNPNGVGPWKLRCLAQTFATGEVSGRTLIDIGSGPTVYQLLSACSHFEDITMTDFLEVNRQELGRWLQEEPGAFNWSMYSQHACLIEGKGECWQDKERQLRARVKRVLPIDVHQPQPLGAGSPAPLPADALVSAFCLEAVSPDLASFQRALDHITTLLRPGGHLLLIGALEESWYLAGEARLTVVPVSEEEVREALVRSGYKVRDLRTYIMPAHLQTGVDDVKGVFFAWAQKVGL
# [9] = target: Glutathione peroxidase 1 (Homo sapiens) (UniProt P07203); experiment: Primary qHTS Assay for Inhibitors of Recombinant Selenoprotein Glutathione Peroxidase 1 (GPX1) (AID 1845191); note: nearly all actives have a fitted effect of over 65% in size
# Sequence of Glutathione peroxidase 1 (Homo sapiens) (P07203 whole entry, looked up): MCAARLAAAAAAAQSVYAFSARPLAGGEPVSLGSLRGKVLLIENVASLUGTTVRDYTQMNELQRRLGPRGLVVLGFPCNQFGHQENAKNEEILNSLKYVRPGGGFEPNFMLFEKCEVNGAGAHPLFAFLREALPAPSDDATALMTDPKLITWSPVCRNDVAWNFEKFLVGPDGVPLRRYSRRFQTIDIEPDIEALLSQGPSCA
# In short: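 GR-coupled readout: NADPH consumption tracked by fluorescence, ex 340/em 450 nm, at t=0 and after 15 min at RT. Final mix 10 nM GPX1, 1 mM GSH, 0.5 mM CHP, 0.5 mM NADPH, 100 nM GR, 0.01% BSA, following 30 min enzyme–compound preincubation.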
# [10] = NCATS anti-infectives library activity on HEK293 viability as a counter-qHTS vs the C. elegans viability qHTS (AID 1745854); note: % is set by controls: 0 for no effect and ±100 for the full control effect
# In short: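 Cytotoxicity counter-screen to a worm viability qHTS: CellTiter-Glo luminescence read 10 min after reagent addition. Compounds (final up to 41.7 uM, a 1:5 dilution series) incubated 24 hr at 37C with 1,500 HEK293 cells per well; digitonin control.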
# [11] = qHTS to identify inhibitors of the type 1 interferon - major histocompatibility complex class I in skeletal muscle: primary screen against the NCATS Mechanism Interrogation Plate v5.0 (MIPE) Libary (AID 1347411); note: nearly all actives have a fitted effect of over 65% in size; note: potency is the fitted concentration of half-maximal effect;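 for activity change, negative = inhibition: plate controls were vehicle for no effect and reference inhibitor for full effect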
# In short: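 Luminescence from CRISPR HiBit-tagged endogenous HLA-B in human myoblasts reported MHC class I level after 24 h of IFN-beta (4 ng/ml) plus compound. Compounds ran as 11-point 1:3 series, top 46 uM final.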
# [12] = target: Phospholipid hydroperoxide glutathione peroxidase GPX4 (Homo sapiens) (UniProt P36969); experiment: Primary qHTS Assay for Inhibitors of Recombinant Selenoprotein Glutathione Peroxidase 4 (GPX4) (AID 1845192); conditions: outcome: dose series up to 50 µM unless noted; note: % is set by controls: 0 for no effect and ±100 for the full control effect; nearly all actives have a fitted effect of over 65% in size
# Sequence of Phospholipid hydroperoxide glutathione peroxidase GPX4 (Homo sapiens) (P36969 whole entry, looked up): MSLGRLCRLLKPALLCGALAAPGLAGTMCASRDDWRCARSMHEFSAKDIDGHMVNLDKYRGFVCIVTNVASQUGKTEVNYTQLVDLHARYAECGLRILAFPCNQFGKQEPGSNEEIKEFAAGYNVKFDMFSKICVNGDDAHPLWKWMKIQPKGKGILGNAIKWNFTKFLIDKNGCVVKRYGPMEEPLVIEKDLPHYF
# In short: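 Steps: GPX4 plus compound, 30 min RT; add GR/GSH/NADPH master mix; start with cumene hydroperoxide; read 340/450 nm fluorescence at 0 and 15 min. Finals were 200 nM GPX4, 1 mM GSH, 0.5 mM CHP, 0.5 mM NADPH, 100 nM GR.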
# [13] = qHTS drug screen for cell cycle checkpoint inhibitors in PARPi-resistant BRCA-mutant ovarian cancer cell lines. (AID 1963452; calls by dose curve; note: potency is the fitted concentration of half-maximal effect); conditions: PEO1/OlaR viability, CellTiter-Glo luminescence, 96 h; for Z-AUC: stronger effect = lower value
# In short: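 PEO1, PEO4 and PEO1/OlaR ovarian cancer cells, 600 per well, exposed 96 h at 37C to a dilution series. Viability read by CellTiter-Glo luminescence, normalized to DMSO and empty wells; activity summarized as Z-AUC.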
# [14] = target: Calcium and integrin-binding protein 1 (Homo sapiens) (UniProt Q99828); experiment: Primary qHTS for Identification of Calcium Integrin Binding Protein 1 (CIB1) Competitor (AID 1508620);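 note: GST tagged CIB1 binding a fluorescein labelled alphaIIb integrin peptide tracer; top concentration of the series differs between compounds; % is set by controls: 0 for no effect and ±100 for the full control effect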
# Sequence of Calcium and integrin-binding protein 1 (Homo sapiens) (Q99828 whole entry, looked up): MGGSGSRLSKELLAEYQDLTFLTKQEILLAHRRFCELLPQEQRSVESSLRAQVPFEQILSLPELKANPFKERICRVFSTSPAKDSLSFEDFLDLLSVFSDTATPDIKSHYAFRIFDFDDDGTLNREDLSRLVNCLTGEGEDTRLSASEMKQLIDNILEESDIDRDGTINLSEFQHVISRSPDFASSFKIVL
# In short: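 Fluorescence polarization competition: GST-tagged CIB1 (1 uM final) preincubated with compound 15 min at room temperature, then FITC-labelled alphaIIb peptide (100 nM final) added. After 15 min at room temperature, polarization read at Ex 480/Em 540.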
# [15] = system: Zika virus NS2B-NS3 protease; experiment: Primary screen GU AMC qHTS for Zika virus inhibitors (AID 1347154);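 note: 0% = no-inhibitor control and -100% = no-enzyme control; nearly all actives have a fitted effect of over 70% in size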
# In short: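 Unlinked Zika NS2B hydrophilic domain–NS3 protease complex at 25 nM in 10 mM Tris-HCl pH 8.0, 0.01% Tween 20, with an AMC peptide substrate. Fluorescence change (340/450 nm) over 15 min at room temperature, normalized to controls, fitted to 4-parameter Hill.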
# [16] = Primary qHTS for small molecule stabilizers of the endoplasmic reticulum resident proteome: Secreted ER Calcium Modulated Protein (SERCaMP) assay (AID 1508630); note: % is set by controls: 0 for no effect and ±100 for the full control effect
# In short: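 The SH-SY5Y reporter protocol was run at 3 concentrations up to 38.3 uM (primary) or 11 concentrations (follow-up): 16 h compound, 100 nM thapsigargin for 4 h, then extracellular luciferase luminescence.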
# [17] = measured here: PEO1 parental Z-AUC
compound,measurement,setting,value
COC(=O)c1ccc(=O)c2nc3/c(=C/O)c(O)cc(=O)c3[nH]c12,Potency,[1],inactive
same,Potency,[2],inactive
same,Potency,[3],5.17 µM (active)
same,Potency,[4],13 µM (active)
same,activity,[5],-24.9%
same,"activity change, negative = inhibition",[6],-20.5%
same,activity,[7],-20%
same,activity,[8],-28.7%
same,Potency,[9],inactive
CC(C)C(=O)OC[C@@]1(N=[N+]=[N-])O[C@@H](n2ccc(N)nc2=O)[C@H](OC(=O)C(C)C)[C@@H]1OC(=O)C(C)C,Potency,[1],inactive
same,Potency,[2],inactive
same,Potency,[3],inactive
same,Potency,[4],inactive
same,outcome,[10],inactive
OCCn1cc(-c2ccc3c(c2)CC/C3=N\O)c(-c2ccncc2)n1,Potency,[1],inactive
same,Potency,[11],inactive
same,Potency,[9],inactive
same,Potency,[12],inactive
same,Z-AUC,[13],2.52 (inactive)
same,Z-AUC,[13]; [17],1.44
same,Z-AUC,[13]; measured here: PEO4 Z-AUC,1.33
CN1CCN(Cc2ccc(Nc3ncc(Cl)c(Nc4ccccc4S(=O)(=O)N(C)C)n3)cc2)CC1,Potency,[1],0.0596 µM (active)
same,Potency,[11],0.151 µM (active)
same,Potency,[3],0.0241 µM (active)
same,outcome,[9],inactive [at 9.52 µM]
same,"activity change, negative = inhibition",[12],-3.36% [at 9.73 µM] (inactive)
same,Potency,[13],0.0796 µM (active)
same,Z-AUC,[13]; [17],-1.68
same,Z-AUC,[13]; measured here: PEO4 Z-AUC,-1.52
COc1cc2c(cc1OC)/C(=C/c1ccc(O)cc1)C(=O)N2,Potency,[1],inactive
same,Potency,[2],inactive
same,Potency,[9],inactive
c1nc(NCC2CCOC2)c2cc(-c3ccc4c(c3)OCO4)ccc2n1 (stereo unspecified),Potency,[1],inactive
same,Potency,[2],inactive
same,Potency,[3],16.4 µM (active)
same,activity,[5],-39.2%
same,Potency,[6],42.9 µM (active)
same,activity,[7],-29.1%
same,activity,[8],-63.5%
same,Potency,[9],inactive
O=C1c2ccccc2-c2c(NCCc3ccccc3)c(=O)[nH]c3cccc1c23,Potency,[1],1.03 µM (active)
same,Potency,[2],1.16 µM (active)
same,Potency,[3],5.17 µM (active)
same,Potency,[9],inactive
CC(C)n1cc(-c2ccc(Oc3ccccc3)cc2)c2c(N)ncnc21,Potency,[1],14.6 µM (active)
same,outcome,[14],inactive
same,Potency,[3],1.64 µM (active)
same,Potency,[4],2.06 µM (active)
same,activity,[5],-15%
same,"activity change, negative = inhibition",[6],-8.59%
same,activity,[7],-34.7%
same,activity,[8],-60.7%
same,Potency,[9],inactive
Cc1cc(F)c(Nc2ncnc3cc(OCc4ccccc4)ccc23)cc1O,Potency,[1],inactive
same,Potency,[15],inactive
same,Potency,[3],3.66 µM (active)
same,Potency,[4],3.26 µM (active)
same,Potency,[9],inactive
CSc1nc(N)cc(Oc2ccc(-c3nc(Nc4cccc(C(F)(F)F)c4)n[nH]3)cc2)n1,Potency,[1],4.61 µM (active)
same,Potency,[2],5.8 µM (active)
same,Potency,[3],1.64 µM (active)
same,Potency,[9],inactive
c1ccc(-c2[nH]ncc2-c2ccnc3ccccc23)nc1,Potency,[1],inactive
same,Potency,[15],inactive
same,Potency,[16],inactive
same,Potency,[3],inactive
same,Potency,[4],inactive
same,Potency,[9],inactive
O=c1cc(N2CCNCC2)oc2c(-c3ccccc3)cccc12,Potency,[1],7.31 µM (active)
same,Potency,[15],inactive
same,Potency,[16],inactive
